Consider eleven compounds from PubChem BioAssay.

The target of this assay is Epidermal growth factor receptor (Homo sapiens) (UniProt P00533). Description: compounds binding epidermal growth factor receptor – biochemical, small-molecule microarray, 635 nm fluorescence, primary screen (AID 1104).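 Further: score merges 667 nm emission intensity with spot signal to noise over triplicate slides.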 Conditions: EGFR binding, higher = more signal.
Sequence of Epidermal growth factor receptor (Homo sapiens) (P00533 whole entry, looked up): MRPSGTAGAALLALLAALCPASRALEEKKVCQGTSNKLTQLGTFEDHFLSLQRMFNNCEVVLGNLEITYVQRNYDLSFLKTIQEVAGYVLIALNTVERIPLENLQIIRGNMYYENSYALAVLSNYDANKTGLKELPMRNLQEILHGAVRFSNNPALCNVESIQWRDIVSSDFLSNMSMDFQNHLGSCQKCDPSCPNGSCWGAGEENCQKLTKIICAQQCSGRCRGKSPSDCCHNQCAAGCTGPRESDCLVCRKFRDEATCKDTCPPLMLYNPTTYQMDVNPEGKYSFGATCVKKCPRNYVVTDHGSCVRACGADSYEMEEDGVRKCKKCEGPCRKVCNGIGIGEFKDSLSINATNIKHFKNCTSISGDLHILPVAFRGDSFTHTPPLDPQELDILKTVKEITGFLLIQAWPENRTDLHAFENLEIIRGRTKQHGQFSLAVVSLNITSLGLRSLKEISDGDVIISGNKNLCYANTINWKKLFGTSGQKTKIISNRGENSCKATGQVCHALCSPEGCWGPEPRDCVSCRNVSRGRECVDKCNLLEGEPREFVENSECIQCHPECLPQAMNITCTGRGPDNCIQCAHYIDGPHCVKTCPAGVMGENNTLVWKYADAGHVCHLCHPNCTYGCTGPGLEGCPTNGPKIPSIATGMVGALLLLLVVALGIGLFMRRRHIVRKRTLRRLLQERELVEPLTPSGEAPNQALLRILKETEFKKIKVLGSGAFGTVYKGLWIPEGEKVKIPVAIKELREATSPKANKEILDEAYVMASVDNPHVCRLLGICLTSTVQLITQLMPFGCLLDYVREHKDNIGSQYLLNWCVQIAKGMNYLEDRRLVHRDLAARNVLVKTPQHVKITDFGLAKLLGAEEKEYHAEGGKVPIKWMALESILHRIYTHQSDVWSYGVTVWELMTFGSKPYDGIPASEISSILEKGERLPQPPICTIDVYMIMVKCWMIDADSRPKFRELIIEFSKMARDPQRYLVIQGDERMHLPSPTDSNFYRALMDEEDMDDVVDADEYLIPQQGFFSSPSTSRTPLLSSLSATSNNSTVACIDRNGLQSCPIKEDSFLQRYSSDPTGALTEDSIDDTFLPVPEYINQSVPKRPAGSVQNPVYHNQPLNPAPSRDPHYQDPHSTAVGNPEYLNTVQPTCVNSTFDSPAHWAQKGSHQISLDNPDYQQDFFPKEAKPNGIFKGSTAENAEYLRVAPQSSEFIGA
The compound `O=C1C=C[C@@H](O)[C@@H]2[C@@H]3C(=O)N(C4CCCCC4)C(=O)[C@@H]3CC[C@@H]12` yielded a composite z-score of 0.378.
To `C[C@@H]1CC[C@H]2C(=O)OC(Cc3ccccc3)CN2[C@H]1c1ccc(Br)cc1` (stereo partly specified) belongs 0.0012; to `O=C1[C@H]2[C@H]3[C@H](O)[C@H](O)CC(=NO[C@@H]4O[C@H](CO)[C@@H](O)[C@H](O)[C@H]4O)[C@H]3CC[C@H]2C(=O)N1c1ccc(F)cc1F`, 0.172.
To `COc1ccc(COC(=O)NN=C2C[C@@H](O)[C@@H](O)[C@@H]3[C@@H]4C(=O)N([C@@H](C)c5ccccc5)C(=O)[C@@H]4CC[C@H]23)cc1` belongs -0.587.
For `CC(=O)OC[C@H]1O[C@H](CC=NO[C@H](C)c2cn([C@@H]3COC[C@H]3O)nn2)C=C[C@@H]1OC(C)=O`, the composite z-score amounted to 0.476.
`COc1ccc(O[C@H]2C=C[C@@H](c3ccccc3)O[C@@H]2CO)cc1` gave a composite z-score of 0.731.
Regarding `CCOC(=O)[C@H](Cc1ccccc1)NC(=O)CCC1CC(OC(=O)NCCc2ccc(F)cc2)CC2(CCCC(COC(=O)NCCOc3ccccc3)O2)O1` (stereo partly specified), the composite z-score came to 0.597.
Take `O=C1C[C@@H](O)[C@@H](O)[C@@H]2[C@@H]3C(=O)N(C4CCCCC4)C(=O)[C@@H]3CC[C@@H]12`: the composite z-score was determined as 0.613.
`CC(CCN1CCCCc2nc(C)c(C)cc21)=NO[C@@H](C)c1cc(-c2c(C)cc(C)cc2C)no1`: the composite z-score is -1.51.
`CCOC(=O)[C@H](CC(C)C)NC(=O)CCC1CC(OC(=O)NCc2ccc3c(c2)OCO3)CC2(CCCC(COC(=O)NCCOc3ccccc3)O2)O1` (stereo partly specified) showed a composite z-score of 0.224.
`C=CC[C@@H]1C=C[C@H](ON=C(C)CCN2CCCc3nc(C)c(C)cc32)[C@@H](CO)O1` registered a composite z-score of 0.759.
